hNpr1 antagonist = Natriuretic polypeptide receptor (hNpr1) antagonism - Primary qHTS | Potency, µM (titrated, usually from 46.3 µM), most hits filed as inhibitors | AID 1347048, 2019 | 76,000 tested, 1.6% active | HEK293 hNpr1 GloSensor cGMP, ANP-stimulated luminescence; calls by dose curve; also: nearly all actives have a fitted effect of over 60% in size
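HEK293 cells stably expressing human Npr1 and cGMP GloSensor pGS-40F, loaded 2 h with 2% GloSensor reagent, given compound 30 min at room temperature. Luminescence read before and 20 min after 0.1 nM hNppA.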
FLuc inh = Firefly luciferase inhibition profiling of diverse chemical library using quantitative high-throughput screening; AID 1347043, 2019; 76,000 tested, 2.5% active; Potency, µM (titrated, usually from 115 µM), actives largely listed as inhibitors; purified P. pyralis luciferase, luminescence, biochemical; Luciferin 4-monooxygenase (Photinus pyralis), P08659; also: nearly all actives have a fitted effect of over 65% in size
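Biochemical qHTS: compound (6-point titration) added to 10uM D-luciferin plus 10uM ATP in Tris acetate pH 7.5 buffer with Mg, Tween-20 and BSA, then purified enzyme at 10nM; light output imaged.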
HEK293 tox = Cytotoxic Profiling in HEK 293 Cell Line of Diverse Libraries Using Quantitative High-Throughput Screening; HEK 293 viability, ATP luminescence (CellTiter-Glo), 48-72 h; Potency, µM (top dose mostly 115 µM), most hits filed as inhibitors; 94,000 tested, 6.6% active; AID 1345083, 2018; also: nearly all actives have a fitted effect of over 60% in size
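Pintool-delivered compounds were incubated with HEK 293 cells (250 cells/well) at 37 degree Celsius for 48 or 72 hr. ATP-dependent luminescence (CellTiter-Glo) then reported remaining viable cells.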
3T3 cytotox = Cytotoxic Profiling in NIH 3T3 Cell Line of Diverse Libraries Using Quantitative High-Throughput Screening; NIH 3T3 viability, CellTiter-Glo ATP luminescence, 48-72 h; 94,000 tested, 4.3% active; Potency, µM (titrated, usually from 96.7 µM), usual class: inhibitors; also: nearly all actives have a fitted effect of over 55% in size
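Viability of NIH 3T3 cells after 48 or 72 hr compound treatment at 37 °C was assessed by CellTiter-Glo, with luminescence imaged following a 10 min room-temperature step.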
SNCA expr inhib = Primary qHTS assay for inhibitors of alpha-synuclein gene (SNCA) expression. HEK-293 SNCA-luciferase knock-in, luminescence, 24 h. Potency, µM (series often up to 57.2 µM), actives largely listed as inhibitors. 140,000 tested, 0.17% active. AID 1671194, 2021; also: nearly all actives have a fitted effect of over 45% in size
SNCA viab count = GF-AFC viability counterscreen for inhibitors of alpha-synuclein gene (SNCA) expression; HEK-293-SNCA-luc viability, GF-AFC fluorescence, 24 h; Potency, µM (series often up to 57.1 µM), actives largely listed as cytotoxic; 150,000 tested, 0.12% active; also: nearly all actives have a fitted effect of over 30% in size
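HEK-293-SNCA-luc cells (1500/well) plated 24 h, then exposed 24 h to a dilution series; GF-AFC added 30 min at 37C, fluorescence 405/540 nm; normalised to medium-only and DMSO wells, Hill fit.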
NPR1 antag cnf = Natriuretic polypeptide receptor (hNpr1) antagonism - Confirmation | shares compounds with hNpr1 antagonist | HEK293 hNpr1 cGMP GloSensor luminescence, ANP-stimulated | Potency, µM (series often up to 57.6 µM), actives largely listed as inhibitors | 1,400 tested, 76% active; calls by dose curve; also: nearly all actives have a fitted effect of over 70% in size
Npr2 selectivity = Natriuretic polypeptide receptor (hNpr2) antagonism - Subtype selectivity assay. shares compounds with hNpr1 antagonist. HEK293 hNpr2 GloSensor cGMP luminescence, CNP-stimulated. Potency, µM (series often up to 57.6 µM), actives largely listed as inhibitors. 1,400 tested, 67% active; calls by dose curve; also: nearly all actives have a fitted effect of over 70% in size
FLuc inh counter = Natriuretic polypeptide receptor (hNpr1) antagonism - Confirmation firefly luciferase (FLuc) inhibition counterscreen; shares compounds with hNpr1 antagonist; purified FLuc enzyme, luminescence, Km substrate; Potency, µM (highest dose often 57.6 µM), hits mostly inhibitors; 1,400 tested, 0.7% active; AID 1347047, 2019
GloSensor cGMP = Natriuretic polypeptide receptor (hNpr1) antagonism - Counterscreen GloSensor control cell line | shares compounds with hNpr1 antagonist | HEK293 GloSensor cGMP, SNP-stimulated, luminescence | Potency, µM (top dose mostly 57.6 µM), hits mostly inhibitors | 1,400 tested, 69% active | AID 1347051, 2019; calls by dose curve; also: nearly all actives have a fitted effect of over 70% in size
Hits are given with their value; - = inactive; ? = inconclusive; . = no result given. This is a sample that favours compounds with a hit; in the whole collection about 7.4% have one here. Unless noted, calls follow the shape of the dose curve; as a rule, active = well fitted curve in the direction sought with a large enough effect; inconclusive = small, poorly fitted or top-dose-only effect, or another doubt; inactive = no such curve, though single readings can be large; an effect the other way counts as inactive or inconclusive.

SMILES	hNpr1 antagonist	FLuc inh	HEK293 tox	3T3 cytotox	SNCA expr inhib	SNCA viab count	NPR1 antag cnf	Npr2 selectivity	FLuc inh counter	GloSensor cGMP
O=C(NCC1CN(Cc2cccnc2)CC12CN(c1ccccc1)C2)Nc1ccccc1 (stereo not given)	-	-	?	-	-	-	.	.	.	.
CCCNc1cc(N2CCC(CCC(=O)NCC3CC3)CC2)ncn1	-	-	-	-	?	-	.	.	.	.
O=C1CC2(CCN(C(=O)c3ccc(Cl)cc3)CC2)Oc2ccccc2N1	.	.	?	-	?	-	17µM	19µM	-	12µM
Cc1cccc2c1nc1n2[C@@H](CNCc2ccc(C#N)cc2)COC1	?	-	?	?	-	-	.	.	.	.
CN1CCN(Cc2nc(C3(O)CCN(Cc4ccccc4)CC3)cs2)CC1	-	-	?	?	-	-	.	.	.	.
Cc1ccc(OCC(=O)N2CCC(Cc3nc(-c4ccccc4)no3)CC2)cc1	12.6µM	-	39.8µM	?	-	-	15.3µM	15.3µM	-	12.2µM
COc1ccc(Cl)cc1-c1ccc2c(n1)CN(CCOc1ccccc1)C(=O)CO2	22µM	-	100µM	?	-	-	35µM	35µM	-	31µM
CC(=O)N1Cc2ccccc2CC2(CCCCN2Cc2ccccn2)C1 (stereo not given)	.	.	-	-	-	-	.	.	.	.
COc1ccc(-c2nccc3c(=O)cc(N4CCN(C)CC4)oc23)cn1	-	-	-	?	-	-	.	.	.	.
Oc1cccc(-c2cc(C[C@@H]3CC[C@H](O)[C@@H](CNC4CCC4)O3)no2)c1	?	-	-	-	-	-	?	-	-	-
COc1cccc(N2CCN(c3nc(C(=O)NCc4cccc(C)c4)cs3)CC2)c1	13µM	-	?	?	-	?	12µM	11µM	-	12µM
CCN(CC)C(=O)c1csc(N2CCN(c3cccc(Cl)c3)CC2)n1	16µM	-	?	?	?	-	24µM	22µM	-	22µM
Cc1ccc(-c2noc([C@@H]3C[C@@H](O)CN3C3CCN(C)CC3)n2)cc1F	-	-	?	?	-	-	.	.	.	.
O=C(c1ccc(Cl)cc1)N1CCNc2cnc(Nc3ccccc3)nc2C1	32µM	-	?	?	-	-	35µM	35µM	-	35µM
O=C(c1ccccc1)N1CCc2sc(C(=O)N3CCN(c4ccccc4)CC3)cc2C1	10µM	-	?	?	-	-	22µM	27µM	-	22µM
Cc1ccc(CN2CCC3(Cc4ccccc4NC3=O)C2)cc1 (stereo not given)	-	-	?	-	-	-	.	.	.	.
